High-throughput results as filed in PubChem BioAssay.
Tgondii IFNg = blocks Toxoplasma gondii growth in the presence of IFN-gamma. Toxoplasma gondii growth in IFN-gamma-treated host cells; stronger effect = lower value. activity change, negative = inhibition, % (test concentration not listed). 69,000 tested, 3.8% active. AID 1259416; in the data active = activity change below about -70%, passing the limit was not always enough;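 also: host cells are HeLa cells infected with Toxoplasma gondii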
The depositor's hits bear a star. Only a selection was taken, and hits are over-represented in it overall.

Screening CCOc1ccccc1-c1nc(Cc2nc(-c3ccc(OC)cc3)oc2C)no1 returned Tgondii IFNg -93*.
For Cc1cc(C)n(Cc2nc(-c3ccc(NC(=O)c4ccc(F)c(F)c4)cc3)oc2C)n1 the results were Tgondii IFNg 45.
`Cc1nnsc1C(=O)Nc1cccc(N)c1` gave Tgondii IFNg 2.
`Cc1nc(-c2cnccn2)sc1C(=O)Nc1ccc(N2CCOCC2)cc1` gave Tgondii IFNg 36.
COc1cc(COC2CN(C(=O)c3ccc(C(C)=O)s3)CC(=O)N(C(C)C)C2)cc(OC)c1 (stereo not drawn) was read as Tgondii IFNg -13.
For CCOC(=O)c1cccc(NC(=O)CN2C(=O)CCc3cc(S(=O)(=O)N4CCCCC4)ccc32)c1 the results were Tgondii IFNg -34.
For CC(Cc1cnccn1)Nc1ccc(-c2nc(-c3cccc(Cl)c3)no2)cn1 (stereo not drawn) the results were Tgondii IFNg 50.
For CCn1ccnc1CC1COc2ccccc2O1 (stereo not drawn) the results were Tgondii IFNg -18.
Screening CC(C)c1cncnc1N1CCOC(c2ccc(Cl)cc2)C1 (stereo not drawn) returned Tgondii IFNg -42.
Screening OCC1(CCc2ccccc2)CCN(c2nccc(N3CCC(O)C3)n2)CC1 (stereo not drawn) returned Tgondii IFNg -13.
For CCCN1C(=O)CCc2cc(NC(=O)c3ccc(F)c(Cl)c3)ccc21 the results were Tgondii IFNg -82*.
Screening N#Cc1ccc(-c2ccc3c(c2)[C@@H]2[C@@H](CCN2C(=O)C2CCCCC2)[C@@H](CO)N3)cc1 returned Tgondii IFNg -63.
COc1c(C)cc(-c2csc(C(N)=O)c2)cc1C was read as Tgondii IFNg -72*.
For O=C(O)c1cccnc1NCC1CCCO1 (stereo not drawn) the results were Tgondii IFNg -28.
Screening CCC(=O)OCC(=O)C1(OC(=O)CC)[C@H](C)C[C@H]2C3[C@H](Cl)CC4=CC(=O)C=C[C@]4(C)[C@H]3[C@@H](O)C[C@@]21C (stereo partly drawn) returned Tgondii IFNg -3.
Screening O=C(Cn1ncc2c(N3CCCCCC3)ncnc21)NCc1ccc(C(F)(F)F)cc1 returned Tgondii IFNg -82*.
Screening COc1cccc(CN(C)Cc2cc3ccc(F)cc3[nH]c2=O)c1 returned Tgondii IFNg 10.
c1ccc(SSc2ccccc2)cc1 was read as Tgondii IFNg 10.
For Cc1cc(C)n(Cc2nc(-c3ccc(NC(=O)/C=C/c4ccccc4)cc3)oc2C)n1 the results were Tgondii IFNg -43.
`CCN1CCN(C(=O)C2=NNC(=O)CC2)C(Cc2cccc(-c3cccs3)c2)C1=O` (stereo not drawn) gave Tgondii IFNg -24.
Screening CC(=O)N1CCC(C(=O)NCc2ccccc2)(N(C(=O)c2ccc(C)cc2)c2cc(F)ccc2F)CC1 returned Tgondii IFNg -26.
For Clc1ccc(/C=C2\CCCC3C2=NNC3c2ccc(Cl)cc2)cc1 (stereo not drawn) the results were Tgondii IFNg -92*.
NCCc1cccc(-c2cc(NCCO)nc3[nH]ccc23)c1 was read as Tgondii IFNg -10.
Screening COc1ccc(Oc2cccc(Oc3ccc(OC)cc3)c2C#N)cc1 returned Tgondii IFNg -2.
Screening COc1ccc(-c2nc(CN3C(=O)C(O)(c4cccc(C)c4)c4ccccc43)c(C)o2)cc1 (stereo not drawn) returned Tgondii IFNg -37.
`O=c1cc(Nc2cccc(C(F)(F)F)c2)nc[nH]1` gave Tgondii IFNg -103*.
CCOc1nc2c(c(C)nn2-c2cccc(F)c2)c(C)c1CCC(=O)NCCc1c[nH]c2ccccc12 was read as Tgondii IFNg -26.
Screening CS(=O)(=O)N1CCCC2(COCCN(c3cnccn3)C2)C1 (stereo not drawn) returned Tgondii IFNg 0.
For O=C(Nc1ccccc1OCCOc1ccccc1)C1CCCNC1 (stereo not drawn) the results were Tgondii IFNg -4.
Cc1cc(S(=O)(=O)NCC(=O)NC(C)c2cnn(C)c2)ccc1F (stereo not drawn) was read as Tgondii IFNg -3.
For O=C(Nc1cnn(C23CC4CC(CC(C4)C2)C3)c1)C1CC(c2c(F)cccc2Cl)=NO1 (stereo not drawn) the results were Tgondii IFNg -84*.
`COc1cccc(CNC(=O)Cn2ncc3c(N4CCOCC4)ncnc32)c1` gave Tgondii IFNg 64.
Screening CCCCC(=O)Nc1ccc(C(=O)N2CCCCC2C(=O)O)cc1 (stereo not drawn) returned Tgondii IFNg 3.
CNC(=O)c1ccc(-c2ccnc3c2ccn3C)o1 was read as Tgondii IFNg 61.
For Cc1ccc(C(=O)Nc2ccc(-n3nc(C(F)(F)F)cc3-c3cccs3)cc2)cc1 the results were Tgondii IFNg 69.
`O=C(NCc1cccc(F)c1)N1CCCCC1CN1CCOCC1` (stereo not drawn) gave Tgondii IFNg -2.
Cc1ccc(C(=O)N2CC[C@@H]3CO[C@H](CN4CCN(C)CC4)[C@@H]3C2)o1 was read as Tgondii IFNg 5.
`CC[C@H]1C[C@@H](NC(=O)c2ccccc2)C[C@@H](c2cnc(-c3ccccn3)nc2)O1` gave Tgondii IFNg 1.
CNC(=O)c1ccc(-c2nc(CN3CCN(S(=O)(=O)c4ccc(C)cc4C)CC3)c(C)o2)cc1 was read as Tgondii IFNg -66.
